From PubChem BioAssay
TbPYK inhibitor: qHTS of Trypanosoma Brucei Inhibitors; TbPYK enzyme, Kinase-Glo Plus ATP luminescence, 45 min; Potency, µM (top dose mostly 76.8 µM), inactives show at the top dose activity, negative = inhibition, most hits filed as inhibitors; 410,000 compounds, 0.12% hits; AID 624173, 2012; further: potency means the concentration at half of the fitted maximal effect; on the % scale 0 is the no-effect control and ±100 the full control effect; nearly all actives have a fitted effect of over 50% in size
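T. brucei PYK with substrate was exposed to pin-transferred compounds across a concentration series, then started with 130 uM ADP (final). After 45 min at room temperature, Kinase-Glo Plus luminescence was read, normalized and curve-fitted.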
RE007 growth inh: qHTS Assay for Inhibitors of the HIV-1 protein Vpr; S. pombe RE007 Vpr strain, BacTiter-Glo ATP luminescence, 24 h; Potency, µM (top dose mostly 92.2 µM), inactives show at the highest dose activity change, negative = less growth, hits mostly inhibitors; 360,000 compounds, 0.21% hits; AID 651644, 2012; active means well fitted falling curve with a large enough effect; inconclusive means small, poorly fitted or top-dose-only effect; inactive means no such curve, though single readings can be large or run the other way; further: potency means the concentration at half of the fitted maximal effect; on the % scale 0 is the no-effect control and ±100 the full control effect; nearly all actives have a fitted effect of over 50% in size
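Fission yeast strain RE007, carrying one chromosomally integrated HIV-1 vpr copy, was seeded at OD 0.01 in PMG+AL medium with 23 nL pinned compound. After 24 h at 30 °C and 99% humidity, viability was read by BacTiter-Glo luminescence.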
LmPK inhibitor: qHTS Assay for Inhibitors of Leishmania Mexicana Pyruvate Kinase (LmPK); Q27686; purified LmPK, Kinase-Glo ATP luminescence, 1 h; Potency, µM (titrated, usually from 57.5 µM), for inactives: at the top dose activity change, negative = inhibition, actives largely listed as inhibitors; 290,000 compounds, 0.37% hits; further: potency means the concentration at half of the fitted maximal effect; on the % scale 0 is the no-effect control and ±100 the full control effect
Target sequence (Q27686 whole entry, looked up): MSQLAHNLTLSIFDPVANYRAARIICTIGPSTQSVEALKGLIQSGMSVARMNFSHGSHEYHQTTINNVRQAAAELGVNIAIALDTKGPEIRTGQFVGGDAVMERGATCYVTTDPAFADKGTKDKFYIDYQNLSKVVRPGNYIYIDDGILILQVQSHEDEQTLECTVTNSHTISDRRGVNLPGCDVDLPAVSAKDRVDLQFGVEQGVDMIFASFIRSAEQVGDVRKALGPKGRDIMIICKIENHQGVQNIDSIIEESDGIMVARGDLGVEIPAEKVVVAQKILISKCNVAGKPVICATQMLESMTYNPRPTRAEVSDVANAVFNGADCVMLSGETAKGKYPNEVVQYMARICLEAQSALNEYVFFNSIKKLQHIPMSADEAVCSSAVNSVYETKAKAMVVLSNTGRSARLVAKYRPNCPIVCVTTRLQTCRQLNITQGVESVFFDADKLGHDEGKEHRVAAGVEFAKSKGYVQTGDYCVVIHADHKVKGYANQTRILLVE
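ATP generated from ADP (0.1 mM) and PEP (0.5 mM) by 0.1 nM LmPK over 1 h at room temperature (pH 7.2 imidazole buffer) was detected by coupled luciferase luminescence. Values were normalized to uninhibited and no-enzyme wells.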
Shiga toxin inh: A qHTS for Small Molecule Inhibitors of Shiga Toxin. Vero cells, Shiga toxin protein synthesis inhibition reporter. inhibition, % at 38.7 µM. 290,000 compounds, 9.2% hits; in the data active means inhibition mostly above about 28%, no sharp cut-off; inactive means mostly below about 43%; further: 0% is about no effect
Cycloheximide cs: Cycloheximide Counterscreen for Small Molecule Inhibitors of Shiga Toxin. cell reporter, cycloheximide protein synthesis inhibition counterscreen. max response, %. 300,000 compounds, 12% hits. AID 2314, 2010; in the data active means max response mostly above about 13%, no sharp cut-off; inactive means mostly below about 14%; further: read at 38.3 µM for the half of the compounds with a filed dose; 0% is about no effect
Giardia FBPA inh: qHTS Assay for Inhibitors of Fructose-1,6-bisphosphate Aldolase from Giardia Lamblia; Potency, µM (titrated, usually from 59.6 µM), inactives show at the top dose activity, negative = inhibition, actives largely listed as inhibitors; 290,000 compounds, 0.71% hits; purified Giardia FBPA; A8B2U2; further: potency means the concentration at half of the fitted maximal effect; on the % scale 0 is the no-effect control and ±100 the full control effect; nearly all actives have a fitted effect of over 55% in size
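Giardia FBPA (40 nM reagent) was preincubated 10 min at RT with compound (up to 57.5 uM final), then substrate plus GAPDH/TPI/NAD/arsenate coupling system with diaphorase/resazurin was added; resorufin fluorescence (525/598 nm) was read after 20 min.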
* marks the source's active call; other numbers are inactive results; ? = inconclusive; · = no result given; + = active, no number; [ ] = remark or other dose. The entries come from a sample that favours hits as a whole. Unless noted, the call rests on the fitted dose curve; in most records, active means well fitted curve in the direction sought with a large enough effect; inconclusive means small, poorly fitted or top-dose-only effect, or another doubt; inactive means no such curve, though single readings can be large; an effect the other way counts as inactive or inconclusive.

SMILES	TbPYK inhibitor	RE007 growth inh	LmPK inhibitor	Shiga toxin inh	Cycloheximide cs	Giardia FBPA inh
O=C(NCCc1ccccc1)c1ccc(Br)o1	-4%	1%	5%	83*	46*	8%
Cc1ccc(C(=O)OCC(=O)c2c[nH]c3ccccc23)cc1	-1%	-14%	0%	81*	48*	-2%
OC[C@H]1O[C@@H](c2nc(-c3cccc4ccccc34)no2)[C@H](O)[C@@H]1O	-2%	2%	·	·	·	·
COc1ccc(OCC(=O)C2CC2)c(C#N)c1	2%	-3%	0%	26	27*	6%
CCOC(=O)c1cccc(NC(=O)c2ccc3c(c2)OCO3)c1	-5%	17%	-4%	33*	21*	-1%
Cn1nccc1C(=O)Nc1ccc2c(c1)OCCO2	-24%	-19%	16µM*	96*	43*	-6%
O=C(CCCOc1ccc(Cl)cc1Cl)NCCCO	-4%	8%	-1%	-20	12	6%
Cc1ccc(C(=O)NC(=S)Nc2cccnc2Cl)cc1	0%	-12%	-2%	91*	47*	?
S=C(NCCc1ccccc1)Nc1ncccn1	-7%	-13%	·	·	·	·
Cc1ccc(CN(Cc2ccco2)c2cnc(S(C)(=O)=O)nc2C(=O)Nc2ccc(Br)cc2)o1	-2%	·	·	·	·	·
O=C(CCC1CCCN(C(=O)c2ccoc2)C1)NCc1ccccc1F (configuration not stated)	-1%	6%	3%	16	14	7%
CCOc1c(Br)cc(C2CC(=O)Nc3cc4c(cc32)OCO4)cc1OC (configuration not stated)	-1%	·	·	·	·	·
COc1cc(OC)cc(-c2nc(-c3ccc(Br)cc3)no2)c1	-8%	6%	1%	7	7	-2%
N#Cc1ccccc1NC(=O)CSc1nnc(N)s1	4%	·	·	·	·	·
COc1cccc(/C=N/n2c(=S)n(C)c3ccccc32)c1OC	·	0%[3.69 µM]	6%	2	-2	-5%
Cc1cccc(C(=O)NNC2=CC(=O)CC(C)(C)C2)c1O	-4%	-9%	-17%	65*	16*	-13%
O=C(Nc1nccs1)c1ncc(Cl)c(Cl)c1Cl	0%	-21%	-5%	66*	42*	·
CCN1CCN(c2cc(C)c3cc(NC(=S)N4CCCC(C)C4)ccc3n2)CC1 (configuration not stated)	2%	-8%	7%	62*	33*	-9%
O=C1OC(c2ccc3c(c2)OCO3)N(C(=O)c2ccc(Cl)c(Cl)c2)c2ccccc21 (configuration not stated)	4%	-4%	6%	117*	39*	-10%
CC(=O)Nc1ccc(NC(=O)c2ccc(CSc3ccccc3)o2)cc1	4%	-7%	13%	13	4	5%
Cc1cccc(NC(=O)CSc2ccc(-c3ccccn3)nn2)c1	-1%	·	·	·	·	·
CC(=O)Oc1ccc(C)cc1	0%	·	·	·	·	·
Cc1noc(C)c1C(=O)N1CCC2(CC1)CN(c1cccc(-c3ccccc3)c1)C2	1%	·	·	·	·	-9%
CCOC(=O)C1(Cc2cccc(Cl)c2)CCCN(C(=O)CCN2CCCC2=O)C1 (configuration not stated)	·	·	-10%	31	25*	·
COc1cccc(C2=Nn3c(nnc3-c3cc(OC)cc(OC)c3)SC2)c1	·	·	·	-3	-3	-5%
SMILES	TbPYK inhibitor	RE007 growth inh	LmPK inhibitor	Shiga toxin inh	Cycloheximide cs	Giardia FBPA inh
CCCC(=O)N(CCN1CCOCC1)c1nc2cc(C)c(C)cc2s1	4%	0%	-10%	91*	51*	·
c1ccn2c(SCc3ccc4c(c3)OCO4)nnc2c1	5%	6%	-3%	114*	40*	-8%
Cc1nn(CCOc2ccccc2)c(=O)n1-c1c(F)cccc1F	-9%	0%	-2%	33*	52*	3%
CN(C(=O)c1ccoc1)c1ccccc1I	·	·	·	25	-3	5%
CN(C(=O)COC(=O)c1nc(Cl)c(Cl)c(Cl)c1Cl)C1CCS(=O)(=O)C1 (configuration not stated)	3%	-7%	1%	60	54*	-5%
CC(C)c1ccc(OCCCN2CCCC2)cc1	9%	7%	0%	-2	-2	-30%
CCOC(=O)c1ccc(N2C(=O)c3[nH]nc(-c4ccccc4)c3C2c2cccs2)cc1 (configuration not stated)	-3%	·	·	·	·	·
CCOc1ccc(C(=O)c2cn(Cc3ccccc3)c3c(F)cc(F)cc3c2=O)cc1	-2%	·	·	·	·	·
COc1cccc(C2Nc3ccccc3C(=O)N2O)c1O (configuration not stated)	-10%	-1%	0%	41	3	-3%
N#C/C(=C(/O)CCl)c1nc(-c2ccccc2)cs1	-2%	-13%	0%	52*	21*	?
O=C(CC(NCc1cccnc1)C(=O)O)Nc1ccc(F)cc1 (configuration not stated)	3%	·	·	·	·	·
Cc1cc(C)n(-c2cc(C(C)(C)C)nc3c(-c4ccccc4)cnn23)n1	1%	4%	4%	90*	54*	-10%
CC(=O)COc1ccc(-c2csnn2)cc1	1%	7%	-11%	42*	12	3%
Cc1ccc(-c2cnn(-c3ccccc3)c2N)cc1	?	?	?	41*	32*	-5%
O=C(NNC(=O)c1ccc(Br)o1)c1ccc(NC(=O)c2ccccc2)cc1	6%	1%	0%	11	-1	1%
O=C(Nc1ccccc1Cl)O/N=C/c1ccncc1	3%	-5%	·	·	·	·
COC(=O)c1c(C)[nH]c(C=O)c1-c1ccccc1	-5%	3%	8%	62*	30*	5%
Cc1nn(C(C)(C)C)c(N)c1-c1ccccc1	-6%	-27%	2%	10	14	1%
CCC(/C=C/C(C)C1CCC2C3CCC4=CC(=O)CC[C@@]4(C)C3CC[C@@]12C)C(C)C (some centres not stated)	·	·	·	·	·	4%
Cc1c(N)nc([C@@H](CC(N)=O)NC[C@H](N)C(N)=O)nc1C(=O)N[C@H](C(=O)N[C@@H](C)[C@@H](O)[C@@H](C)C(=O)N[C@H](C(=O)NCCc1nc(-c2nc(C(=O)NCCCN[C@H](C)c3ccccc3)cs2)cs1)[C@H](C)O)[C@@H](O[C@H]1O[C@@H](CO)[C@H](O)[C@@H](O)[C@H]1O[C@H]1O[C@@H](CO)[C@@H](O)[C@H](OC(N)=O)[C@H]1O)c1cnc[nH]1	-1%	·	·	·	·	·
O=C(CCNS(=O)(=O)c1ccc2c(c1)CCC(=O)N2)Nc1ccc2c(c1)OCCO2	-7%	-13%	2%	56*	29*	-1%
COc1cc2c(cc1OC)C(c1ccc(F)cc1)N(c1ccccc1)C(=O)C2 (configuration not stated)	1%	·	·	·	·	·
Cc1ccc(-c2cc(C(=O)Nc3cccnc3)[nH]n2)c(O)c1C	4%	-18%	-5%	100*	39*	-3%
Cc1cccc(OCc2cc(=O)n3c4c(sc3n2)CCCC4)c1C	0%	·	·	·	·	·
CCOC(=O)N1CCN(C(=O)c2ccc(CS(=O)(=O)c3ccccc3OC)o2)CC1	-14%	2%	2%	26	18	0%
